The list is not random: actives were taken first. Their share in the collection is about 27%.
CYP2C19 inh: inhibitors of human CYP2C19. P33261. CYP2C19 Supersomes, luciferin-H EGE luminescence, 30 min. inhibition, % at 5 µM. 21% of 96,000 active. AID 778;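 active = CYP2C19 inhibition above a set limit at 5 µM in the primary screen, cut at about 50% in these data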;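 also: plate controls were negative control wells for no effect and 2.5 mM tranylcypromine positive control for full effect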
Target sequence (P33261 whole entry, looked up): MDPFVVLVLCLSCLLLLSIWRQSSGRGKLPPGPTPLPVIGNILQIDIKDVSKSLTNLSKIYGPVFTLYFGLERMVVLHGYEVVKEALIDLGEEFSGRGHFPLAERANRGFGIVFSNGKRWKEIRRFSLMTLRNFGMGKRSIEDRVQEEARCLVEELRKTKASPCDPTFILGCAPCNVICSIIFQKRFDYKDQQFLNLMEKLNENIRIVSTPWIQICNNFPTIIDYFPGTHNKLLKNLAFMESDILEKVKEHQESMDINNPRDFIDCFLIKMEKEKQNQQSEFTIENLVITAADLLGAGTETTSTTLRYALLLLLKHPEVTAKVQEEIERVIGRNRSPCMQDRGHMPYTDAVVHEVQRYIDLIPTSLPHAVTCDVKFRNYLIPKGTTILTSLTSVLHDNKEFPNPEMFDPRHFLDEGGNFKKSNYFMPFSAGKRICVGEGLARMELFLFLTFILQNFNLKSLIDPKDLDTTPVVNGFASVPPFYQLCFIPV
CYP2C9 act: CYP2C9 (human) activation. AID 1024. recombinant CYP2C9, luciferin-H conversion, luminescence; hits give high values; factor 1 = untreated enzyme, 0 = blocked. P11712. activation factor at 5 µM. 1.4% of 96,000 active;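 active = activation factor of 2 or more for CYP2C9 at a 5 µM dose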;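 also: 0 = sulfaphenazole-blocked wells and 1 = vehicle-only wells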
CYP2C19 activ: cytochrome P450 2C19 (human) activation | P33261 | 96,000 tested, under 10 active | activation factor at 5 µM | recombinant CYP2C19, luciferin-H EGE luminescence; hits give high values; 0 = fully inhibited enzyme, 1 = untreated enzyme;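 active = activation factor of at least 2 at 5 µM in the primary screen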;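 also: 0 = wells with 2.5 mM tranylcypromine and 1 = vehicle-only wells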
sEH inh: blocks human soluble epoxide hydrolase activity; recombinant human sEH enzymatic activity assay; 0.34% of 91,000 active; inhibition, % at 2 µM; AID 707; in the data active = inhibition above about 80%
CYP2C9 inhib: blocks human cytochrome P450 2C9; CYP2C9 Supersomes, luciferin-H conversion, luminescence; inhibition, % at 5 µM; 20% of 96,000 active;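 active = blocking of liver enzyme CYP2C9 beyond about 50% at 5 µM, limit read from the data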
sEH act: increases human soluble epoxide hydrolase activity; activation, % at 2 µM; 0.04% of 91,000 active; purified human sEH enzymatic activity, activator screen; P34913; AID 717; in the data active = activation above about 37%
Active calls of the source: *.

Results for O=C(COc1ccc(S(=O)(=O)N2CCOCC2)cc1)Nc1ccc(Cl)c(C(F)(F)F)c1 ?
CYP2C19 inh: 24; CYP2C9 act: 0.5; CYP2C19 activ: 0.8; sEH inh: 20; CYP2C9 inhib: 53*; sEH act: -17

What do the screens show for `CCOC(=O)Cc1csc(NC(=O)CSc2nnnn2-c2ccc(C)c(C)c2)n1`?
sEH inh: 5; sEH act: 0

What do the screens show for `O=C(Cn1c(-c2ccco2)nc2ccccc21)N1CCCCC1`?
CYP2C19 inh: -8; CYP2C9 act: 1.1; CYP2C19 activ: 1.1; sEH inh: -1; CYP2C9 inhib: -8; sEH act: 1

How did O=C(C1CCCCC1)N1CCN(c2ncccn2)CC1 do in these assays?
CYP2C19 inh: 16; CYP2C9 act: 0.9; CYP2C19 activ: 0.8; sEH inh: 0; CYP2C9 inhib: 11; sEH act: 0

How did CC1(C)CC2CC(C)(CN2CC(=O)C(C#N)c2ccccc2)C1 (stereo not drawn) do in these assays?
CYP2C19 inh: 80*; CYP2C9 act: 1; CYP2C19 activ: 0.2; sEH inh: 2; CYP2C9 inhib: 2; sEH act: 1

What do the screens show for `CCCCN(CCCC)S(=O)(=O)c1ccc(NC(=O)CN2CCOCC2)cc1`?
CYP2C19 inh: 72*; CYP2C9 act: 0.1; CYP2C19 activ: 0.3; sEH inh: 14; CYP2C9 inhib: 91*; sEH act: -16

How did Cc1c(C(=O)N2CCCCC2)sc(NC(=O)c2ccco2)c1C#N do in these assays?
sEH inh: 1; sEH act: 5

What do the screens show for `COc1ccc(CCNc2nc(-c3sc(C)nc3C)cs2)cc1OC`?
CYP2C19 inh: 27; CYP2C9 act: 0.8; CYP2C19 activ: 0.7; sEH inh: -3; CYP2C9 inhib: 22; sEH act: 3

How did O=C(CCn1ccc2ccccc21)NC1CCCc2ccccc21 (stereo not drawn) do in these assays?
CYP2C19 inh: 93*; CYP2C9 act: 0.4; CYP2C19 activ: 0.1; sEH inh: 1; CYP2C9 inhib: 60*; sEH act: -1

How did CC(=O)c1cc2c(=O)c3ccccc3oc2nc1C do in these assays?
sEH inh: -5; sEH act: 9

Results for CSc1cccc(NC(=O)Nc2ccccc2)c1 ?
CYP2C19 inh: 44; CYP2C9 act: 0.7; CYP2C19 activ: 0.6; sEH inh: 57; CYP2C9 inhib: 28; sEH act: -57

How did CC(C)[C@H](NC(=O)NCc1ccco1)C(=O)O do in these assays?
CYP2C19 inh: 4; CYP2C9 act: 1; CYP2C19 activ: 1; sEH inh: 10; CYP2C9 inhib: 3; sEH act: -10

Results for OC(CN(c1ccccc1)c1ccccc1)Cn1cnc2ccccc21 (stereo not drawn) ?
CYP2C19 inh: 96*; CYP2C9 act: 0; CYP2C19 activ: 0; sEH inh: -1; CYP2C9 inhib: 98*; sEH act: 0

What do the screens show for `CCOC(=O)c1cnn(-c2ccc(Cl)cc2)c1C1CCN(C(=O)OC(C)(C)C)CC1`?
CYP2C19 inh: 89*; CYP2C9 act: 0.2; CYP2C19 activ: 0.1; sEH inh: -3; CYP2C9 inhib: 85*; sEH act: 0

How did COc1ccc(CCNC(=O)CSc2nnc(CNC(=O)c3ccco3)o2)cc1OC do in these assays?
CYP2C19 inh: -7; CYP2C9 act: 0.8; CYP2C19 activ: 1.1; sEH inh: -2; CYP2C9 inhib: 17; sEH act: 4

How did COc1ccc(-c2[nH]c(-c3ccc(C)cc3)nc2SCC(=O)NCc2ccco2)cc1OC do in these assays?
CYP2C19 inh: 64*; CYP2C9 act: 0.6; CYP2C19 activ: 0.4; sEH inh: 0; CYP2C9 inhib: 44; sEH act: -2

What do the screens show for `O=C(NCC1CCC(C(=O)O)CC1)c1cccnc1` (stereo not drawn)?
CYP2C19 inh: 2; CYP2C9 act: 1; CYP2C19 activ: 1; sEH inh: 4; CYP2C9 inhib: -3; sEH act: -6

What do the screens show for `CN(C)S(=O)(=O)Oc1cccc(C(=O)Nc2ccccc2Cl)c1`?
CYP2C19 inh: 52*; CYP2C9 act: 0.5; CYP2C19 activ: 0.5; sEH inh: -8; CYP2C9 inhib: 52*; sEH act: 8

What do the screens show for `COc1cc(C=O)cc(OC)c1OS(=O)(=O)c1ccc(NC(C)=O)cc1`?
CYP2C19 inh: 91*; CYP2C9 act: 2.8*; CYP2C19 activ: 0.1; sEH inh: 15; CYP2C9 inhib: -182; sEH act: -16

Results for O=C(Cn1c(=O)oc2cc(S(=O)(=O)N3CCCC3)ccc21)N1CCN(c2ccccn2)CC1 ?
CYP2C19 inh: 4; CYP2C9 act: 0.6; CYP2C19 activ: 1; CYP2C9 inhib: 37

How did c1nc(N2CCNCC2)c2sc3nc(N4CCOCC4)c4c(c3c2n1)CCC4 do in these assays?
CYP2C19 inh: 15; CYP2C9 act: 0.7; CYP2C19 activ: 0.8; CYP2C9 inhib: 30

Results for O=C(Nc1ccccc1)N1CCN(c2ccc(C(F)(F)F)cn2)CC1 ?
CYP2C19 inh: 29; CYP2C9 act: 0.8; CYP2C19 activ: 0.7; sEH inh: 19; CYP2C9 inhib: 24; sEH act: -20

What do the screens show for `CCc1nnc(NC(=O)CSc2nnc(-c3ccoc3C)n2-c2ccc(C)cc2)s1`?
CYP2C19 inh: 64*; CYP2C9 act: 0.3; CYP2C19 activ: 0.4; sEH inh: 4; CYP2C9 inhib: 66*; sEH act: -6

What do the screens show for `COc1ccc(OC)c(NC(=O)C2CCCN(S(=O)(=O)c3cccc4nsnc34)C2)c1` (stereo not drawn)?
CYP2C19 inh: 67*; CYP2C9 act: 0.7; CYP2C19 activ: 0.3; sEH inh: -6; CYP2C9 inhib: 34; sEH act: 8

What do the screens show for `COc1ccc(S(=O)(=O)N2CCC(C(=O)N3CCCC3)CC2)cc1Cl`?
CYP2C19 inh: 89*; CYP2C9 act: 0.8; CYP2C19 activ: 0.1; sEH inh: 1; CYP2C9 inhib: 22; sEH act: 2

Results for COc1ccc(-n2c(SCC(=O)N3CCOCC3)nc(O)c(Cc3ccccc3)c2=O)cc1 ?
CYP2C19 inh: 18; CYP2C9 act: 0.9; CYP2C19 activ: 0.8; sEH inh: -21; CYP2C9 inhib: 11; sEH act: 24

Results for COC(=O)c1cc2sc(Cl)cc2n1CC(=O)Nc1cccc(SC)c1 ?
CYP2C19 inh: 44; CYP2C9 act: 0.3; CYP2C19 activ: 0.6; sEH inh: 0; CYP2C9 inhib: 75*; sEH act: -2

What do the screens show for `COCC(=O)Oc1c(S(=O)(=O)c2ccc(C)cc2)c(C)nn1-c1ccccc1`?
CYP2C19 inh: -4; CYP2C9 act: 0.2; CYP2C19 activ: 1; CYP2C9 inhib: 81*

Assay outcomes: PubChem, several laboratories
